Assay results published in PubChem BioAssay (NCATS).
Where “and” joins values, the source holds several entries; their conditions need not be identical. Identical values can stand only once. Inconclusive results are not listed. Calls of active or inactive are those of the source. Calls come from the whole dose curve; as a rule, active = well fitted curve in the direction sought with a large enough effect; inconclusive = small, poorly fitted or top-dose-only effect, or another doubt; inactive = no such curve, though single readings can be large; an effect the other way counts as inactive or inconclusive.

Columns and labels:
[1] = molecular target: Glutathione peroxidase 1 (Homo sapiens) (UniProt P07203); assay: Primary qHTS Assay for Inhibitors of Recombinant Selenoprotein Glutathione Peroxidase 1 (GPX1) (AID 1845191); note: nearly all actives have a fitted effect of over 65% in size; note: potency is the fitted concentration of half-maximal effect; for activity, negative = inhibition: % is set by controls: 0 for no effect and ±100 for the full control effect
Outline: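 GR-coupled assay: compounds preincubated 30 min at room temperature with GPX1, then reaction started with CHP; final 10 nM GPX1, 1 mM GSH, 0.5 mM CHP, 0.5 mM NADPH, 100 nM GR, 0.01% BSA, pH 7.5 Tris buffer. NADPH fluorescence (340/450 nm) read at 0 and 15 min.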

[2] = molecular target: Phospholipid hydroperoxide glutathione peroxidase GPX4 (Homo sapiens) (UniProt P36969); assay: Primary qHTS Assay for Inhibitors of Recombinant Selenoprotein Glutathione Peroxidase 4 (GPX4) (AID 1845192); note: nearly all actives have a fitted effect of over 65% in size; note: potency is the fitted concentration of half-maximal effect; for activity change, negative = inhibition: series mostly up to about 50 µM; % is set by controls: 0 for no effect and ±100 for the full control effect
Outline: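 GR-coupled assay: recombinant GPX4 preincubated 30 min with compound at room temperature; final 200 nM GPX4, 1 mM GSH, 0.5 mM cumene hydroperoxide, 0.5 mM NADPH, 100 nM GR, 0.01% BSA, pH 7.5 Tris. NADPH fluorescence (340/450 nm) read at 0 and 15 min.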

[3] = molecular target: Luciferin 4-monooxygenase (Photinus pyralis) (UniProt P08659); assay: Primary firefly luciferase (FLuc) qHTS assay for identification of artifact compounds. (AID 1845220); note: nearly all actives have a fitted effect of over 60% in size;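 for activity change, negative = inhibition: series mostly up to about 54 µM; plate controls were DMSO vehicle for no effect and no enzyme for full effect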
Outline: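 D-luciferin and ATP (10 uM each, final) in Tris acetate buffer pH 7.6 were incubated with compounds for 15 min at room temperature. The reaction was started with 10 nM Photinus pyralis luciferase and luminescence read after 5 min. Percent inhibition was fitted to a 4-parameter Hill equation.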

[4] = Primary fluorescence-based thiol-reactive (MSTI) qHTS assay for identification of artifact compounds. (AID 1845221);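 note: series mostly up to about 54 µM; thiol-reactive compounds lower the probe fluorescence signal; nearly all actives have a fitted effect of over 65% in size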
Outline: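 Reactivity toward the thiol probe MSTI (4 uM) is scored by fluorescence at Ex/Em 525/598 nm after 1 h at room temperature. Acetyl-MSTI and MSTI define the activity scale.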

[5] = tested on: Nanoluciferase (engineered Oplophorus gracilirostris luciferase); assay: Primary Nanoluciferase (NLuc) qHTS assay for identification of artifact compounds. (AID 1845222);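 note: series mostly up to about 54 µM; 0% = DMSO and -100% = no enzyme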
Outline: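 Diluted conditioned medium from NLuc-expressing S16 cells treated with compounds for 15 min at room temperature, then Nano-Glo substrate added; luminescence read after 5 min. Percent inhibition versus no-enzyme and DMSO controls fitted to 4-parameter Hill equation.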

[6] = Primary redox qHTS assay for identification of artifact compounds. (AID 1845223);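 note: 0% = DMSO and 100% = reference compound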
Outline: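 Amplex Red (25 uM) and HRP (250 mU/mL) in HBSS, with compounds for 15 min, then 250 uM DTT for 30 min, room temperature, dark. Fluorescence 525/598 nm read; normalized to DMSO and 10 uM DA3003; Hill fit.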

Sequence of Glutathione peroxidase 1 (Homo sapiens) (P07203 whole entry, looked up): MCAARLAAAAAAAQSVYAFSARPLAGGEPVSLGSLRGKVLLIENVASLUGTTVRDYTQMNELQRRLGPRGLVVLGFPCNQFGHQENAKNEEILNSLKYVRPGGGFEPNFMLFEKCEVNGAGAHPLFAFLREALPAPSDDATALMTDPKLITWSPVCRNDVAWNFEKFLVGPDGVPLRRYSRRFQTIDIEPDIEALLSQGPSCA
Sequence of Phospholipid hydroperoxide glutathione peroxidase GPX4 (Homo sapiens) (P36969 whole entry, looked up): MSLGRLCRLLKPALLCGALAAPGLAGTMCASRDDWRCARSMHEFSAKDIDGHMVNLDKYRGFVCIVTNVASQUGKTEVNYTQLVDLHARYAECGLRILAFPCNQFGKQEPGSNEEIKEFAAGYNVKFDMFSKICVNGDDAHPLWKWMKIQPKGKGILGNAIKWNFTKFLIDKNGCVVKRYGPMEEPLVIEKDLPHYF

CC(=O)O[C@@H]1CC[C@@]2(C)[C@H](CC[C@@H]3[C@@H]2C[C@H](OC(C)=O)[C@]2(C)[C@@H](C(C)=O)CC[C@@H]32)C1
inactive: Potency [1] | Potency [2] | Potency [3] | Potency [4] | Potency [5]

O=C(Cc1c(F)cccc1F)Nc1cc(OCc2ccc(Cl)cc2)ccn1
inactive: Potency [1] | Potency [2] | Potency [3] | Potency [4] | Potency [5] | Potency [6]

O=C(Nc1cccnn1)N1CCN(c2nccc(-c3ccc(F)c(F)c3)n2)CC1
inactive: Potency [1] | Potency [2] | Potency [3] | Potency [4] | Potency [5] | Potency [6]

Fc1ccc(-n2cc(CCCCN3CCC4(CC3)OCc3ccccc34)c3ccccc32)cc1
inactive: Potency [1] | Potency [2] | Potency [3] | Potency [4] | Potency [5] | Potency [6]

CC(O)(C(=O)O)C1CCC2(C)C1CCC1(C)C2CCC2C3(C)CCC(O)C(C)(COC4OC(CO)C(O)C(O)C4O)C3CCC21C (stereo not given)
inactive: Potency [1] | Potency [2] | Potency [3] | Potency [4] | Potency [5] | Potency [6]

CCC(C)CC(=O)OC1C(=O)C(CO)=CC(O)C1C(C)C (stereo not given)
inactive: Potency [1] | Potency [2] | Potency [3] | Potency [4] | Potency [5] | Potency [6]

C[C@H](Oc1cc(-n2cnc3ccc(CN4CCN(C)CC4)cc32)sc1C(N)=O)c1ccccc1C(F)(F)F
inactive: Potency [1] | Potency [2] | Potency [3] | Potency [4] | Potency [5] | Potency [6]

Oc1cccc(C2NC(=S)Nc3cccc(F)c32)c1 (stereo not given)
inactive: Potency [1] | Potency [2] | Potency [3] | Potency [4] | Potency [5] | Potency [6]

CC(=O)C1=CCC2C3CC=C4CC(O)CC(O)C4(C)C3C(O)CC12C (stereo not given)
inactive: Potency [1] | Potency [2] | Potency [3] | Potency [4] | Potency [5] | Potency [6]

CN1CCN(c2ccc(OC(F)(F)F)c(Nc3ncc4c(n3)-c3c(c(C(N)=O)nn3CCO)CC4)c2)CC1
inactive: Potency [1] | Potency [2] | Potency [3] | Potency [4] | Potency [5]

O=C(Nc1nc2cc(C(F)(F)F)cc(NC3CC3)n2n1)c1cccnc1
inactive: Potency [1] | Potency [2] | Potency [3] | Potency [4] | Potency [5] | Potency [6]

C[C@@H]1O[C@@H](O[C@H]2[C@@H](OC(=O)[C@]34CCC(C)(C)CC3C3=CCC5[C@@]6(C)C[C@H](O)[C@H](O[C@@H]7O[C@H](CO)[C@@H](O)[C@H](O)[C@H]7O[C@@H]7OC[C@@H](O)[C@H](O)[C@H]7O)[C@@](C)(C(=O)O)C6CC[C@@]5(C)[C@]3(C)CC4)OC[C@H](O)[C@@H]2O)[C@H](O)[C@H](O)[C@H]1O[C@@H]1OC[C@@H](O)[C@H](O)[C@H]1O (stereo not given in full)
inactive: outcome [1] inactive [at 9.52 µM] | activity change, negative = inhibition [2] 1.61% [at 9.73 µM] | outcome [3] inactive [at 11.6 µM] | activity change, negative = thiol reactive [4] 151% [at 11.5 µM] | activity, negative = inhibition [5] 3.4% [at 11.6 µM] | redox activity (% of DA3003) [6] 18.4% [at 11.5 µM]

Cn1ncc2cc(-c3cnc(N)c(Cl)c3N3CCC4(CCNC4=O)CC3)ccc21
inactive: Potency [1] | Potency [2] | Potency [3] | Potency [4] | Potency [5] | Potency [6]

C=C1C(=O)O[C@@H]2[C@H]1CC(=O)[C@H](C)[C@@](O)(C(=O)/C=C/C)[C@H]2OC(=O)C(C)CC (stereo not given in full)
inactive: Potency [1] | Potency [2] | Potency [3] | Potency [4] | Potency [5] | Potency [6]

O=S(=O)(N[C@H]1CCCC[C@@H]1N1CCOCC1)c1ccc(Cl)cc1
inactive: Potency [1] | Potency [2] | Potency [3] | Potency [4] | Potency [5] | Potency [6]

Cc1cc2c(cc1N1C(=O)c3cccc4c(CCCO)ccc(c34)C1=O)n(C)c(=O)n2C
inactive: Potency [1] | Potency [2] | Potency [3] | Potency [4] | Potency [5]

COc1ccc(CCCN2CCC(COC(c3ccccc3)c3ccccc3)CC2)cc1
inactive: Potency [1] | Potency [2] | Potency [3] | Potency [4] | Potency [5] | Potency [6]

CCOc1cc(C(C)(C)C)ccc1C1=N[C@@](C)(c2ccc(Cl)cc2)[C@@](C)(c2ccc(Cl)cc2)N1C(=O)N1CCN(CC(=O)N2CCOCC2)CC1
inactive: Potency [1] | Potency [2] | Potency [3] | Potency [4] | Potency [5] | Potency [6]

CNCCCC1(c2ccccc2)OC(C)(C)c2ccccc21 (stereo not given)
inactive: Potency [1] | Potency [2] | Potency [3] | Potency [4] | Potency [5] | Potency [6]

CC(=O)O[C@H]1[C@@]2(O)C[C@H](C)[C@H](OC(=O)c3ccccc3)[C@@H]2[C@@H](OC(=O)CO)[C@]2(OC(C)=O)C[C@H]3C(=O)C(C)(C)C[C@@H]3[C@@]1(C)[C@H]2OC(C)=O
inactive: Potency [1] | Potency [2] | Potency [3] | Potency [4] | Potency [5] | Potency [6]

COCCNCc1ccc(-c2cc3nccc(Oc4ccc(NC(=O)C5(C(=O)Nc6ccc(F)cc6)CC5)cc4F)c3s2)nc1
inactive: Potency [1] | Potency [2] | Potency [3] | Potency [4] | Potency [5] | Potency [6]

CCn1nc(C2CCN(C(=O)CCO)CC2)nc1-c1cnc(N)c(-c2nnc(C(C)(C)C)o2)n1
inactive: Potency [3] | Potency [4] | Potency [5] | Potency [6]
active: Potency [1] 20.2 µM and 20.5 µM | Potency [2] 14.3 µM

C[C@@H](NC(=O)c1ccc(C#Cc2cccc(F)c2)cn1)C(C)(C)O
inactive: Potency [1] | Potency [2] | Potency [3] | Potency [4] | Potency [5] | Potency [6]

Cn1ncc(Cl)c1-c1cc(C(=O)N[C@H](CN)Cc2ccc(F)c(F)c2)sc1Cl
inactive: Potency [1] | Potency [2] | Potency [3] | Potency [4] | Potency [5] | Potency [6]

CC(C)(C)[C@H](NC(=O)c1ccc(N)c(Cl)c1)C(=O)N1CCC[C@H]1C(=O)N[C@H](C#N)CC(=O)O
inactive: Potency [1] | Potency [2] | Potency [3] | Potency [4] | Potency [5] | Potency [6]

COC1CC(O[C@H]2CC[C@]3(C)C4CC[C@@]5(C)C(=O)[C@]4(CC[C@@H]3C2)CC[C@@H]5C2=CC(=O)OC2)OC(C)C1OC1OC(COC2OC(CO)C(O)C(O)C2O)C(O)C(O)C1O (stereo not given in full)
inactive: Potency [1] | Potency [2] | outcome [3] inactive [at 11.6 µM] | activity change, negative = thiol reactive [4] 91.7% [at 11.5 µM] | activity, negative = inhibition [5] 0% [at 11.6 µM] | redox activity (% of DA3003) [6] 13.6% [at 11.5 µM]

CCC(C)C(=O)O[C@H]1[C@H](O)[C@@]2(COC(C)=O)C(CC1(C)C)C1=CCC3[C@@]4(C)CC[C@H](O[C@@H]5O[C@H](C(=O)O)[C@@H](O)[C@H](O)[C@H]5O)[C@@](C)(CO)C4CC[C@@]3(C)[C@]1(C)C[C@@H]2O (stereo not given in full)
inactive: Potency [1] | Potency [2] | outcome [3] inactive [at 11.6 µM] | activity change, negative = thiol reactive [4] 57.8% [at 11.5 µM] | activity, negative = inhibition [5] 3.16% [at 11.6 µM] | redox activity (% of DA3003) [6] 14.3% [at 11.5 µM]

COc1cc(-n2cnc3cc(-c4ccc(Cl)cc4)sc3c2=O)ccc1OCCN1CCCC1
inactive: Potency [1] | Potency [2] | Potency [3] | Potency [4] | Potency [5] | Potency [6]

CN1CCN(C(=O)CN[C@@H]2C[C@H]2c2ccc(OCc3ccccc3)cc2)CC1
inactive: Potency [1] | Potency [2] | Potency [3] | Potency [4] | Potency [5] | Potency [6]

C#CCOc1ccc2c(c1)c(-c1ccc(C(C)C)cc1)nc(=O)n2C(C)C
inactive: Potency [1] | Potency [2] | Potency [3] | Potency [4] | Potency [5] | Potency [6]

O=C(Nc1ccccc1Cl)c1cnc2ccc(C3CCNCC3)cn12
inactive: Potency [1] | Potency [2] | Potency [3] | Potency [4] | Potency [5] | Potency [6]

C1=C/COCc2cc(ccc2OCCN2CCCC2)Nc2nccc(n2)-c2cccc(c2)COC/1
inactive: Potency [1] | Potency [2] | Potency [3] | Potency [4] | Potency [5] | Potency [6]

Cc1cc(N2CCN(C(=O)Oc3ccc(-c4ccccc4)cn3)CC2)c2ccccc2n1
inactive: Potency [1] | Potency [2] | Potency [3] | Potency [4] | Potency [5] | Potency [6]

C=C(C)C(=O)OC1CC2(C)OC(=CC2=O)C(=C)CC2OC(=O)C(=C)C12 (stereo not given)
inactive: Potency [1] | Potency [2] | Potency [3] | Potency [4] | Potency [5] | Potency [6]

C=CC(=O)N1CCC(Oc2cc3c(Nc4ccc(Cl)c(Cl)c4F)ncnc3cc2OC)CC1
inactive: Potency [1] | Potency [2] | Potency [3] | Potency [4] | Potency [5] | Potency [6]

CC1=C(C(=O)Nc2cc(Cl)ccc2Cl)C(c2ccco2)C2=C(CCCC2=O)N1 (stereo not given)
inactive: Potency [1] | Potency [2] | Potency [3] | Potency [4] | Potency [5] | Potency [6]

CC(=O)OCC(=O)[C@@]12O[C@@H]1C[C@H]1[C@@H]3CC=C4C[C@@H](O)CC[C@]4(C)[C@H]3CC[C@@]12C
inactive: Potency [1] | Potency [2] | Potency [3] | Potency [4] | Potency [5] | Potency [6]

CN(C)C(=O)COC(=O)c1cc(-c2ccc(C3CCNCC3)cc2)c2ccc(-c3ccc(C(F)(F)F)cc3)cc2c1
inactive: Potency [1] | Potency [2] | Potency [3] | Potency [4] | Potency [5] | Potency [6]
